Source: PubChem
D1 antagonist – Antagonist of Human D 1 Dopamine Receptor: qHTS. AID 504652, 2011. hit rate 3.2% among 360,000. activity change, negative = inhibition, % at 10 µM. D(1A) dopamine receptor (Homo sapiens), P21728. HEK293 TREx D1 cells, calcium flux, dopamine EC80; active compounds read low; in the data active = activity change below about -30%; also: % is scaled to controls: 0 for no effect and ±100 for the full control effect
Target sequence (P21728 whole entry, looked up): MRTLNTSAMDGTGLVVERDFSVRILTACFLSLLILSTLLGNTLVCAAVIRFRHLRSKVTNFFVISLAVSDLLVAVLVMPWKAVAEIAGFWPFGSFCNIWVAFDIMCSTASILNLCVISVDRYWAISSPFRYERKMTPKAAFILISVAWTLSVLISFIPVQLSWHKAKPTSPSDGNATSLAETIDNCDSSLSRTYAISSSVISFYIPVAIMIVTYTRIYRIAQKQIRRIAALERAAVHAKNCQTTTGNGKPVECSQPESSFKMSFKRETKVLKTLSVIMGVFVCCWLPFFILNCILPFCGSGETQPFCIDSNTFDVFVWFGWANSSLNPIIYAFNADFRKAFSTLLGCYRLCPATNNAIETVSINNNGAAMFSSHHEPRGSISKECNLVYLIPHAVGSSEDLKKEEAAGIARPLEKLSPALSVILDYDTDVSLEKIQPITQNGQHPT
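HEK293 T-REx cells expressing inducible, force-coupled D1 receptor; no-wash Ca dye, 30–90 min RT. Cmpd → 180 s read at 1 Hz → EC80 DA → 180 s read.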
TRHR enhancer – qHTS for Small Molecule Agonists and Allosteric Enhancers of Human TRH Receptor: Primary Screen for Enhancers | Thyrotropin-releasing hormone receptor (Homo sapiens), P34981 | TRHR cells, fluo-8 calcium fluorescence, EC20 TRH enhancement | enhancement, % at 2 µM | hit rate 0.66% among 360,000 | AID 493056, 2011; in the data active = enhancement above about 30%; also: 0% is about no effect
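TRHR-expressing cells loaded with fluo-8 calcium dye were read kinetically (ex 480/em 530) during compound addition, then stimulated with an EC20 of TRH (10 nM final). Enhancement of the Gq-mediated intracellular calcium response was scored.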
D1 PAM – Potentiators of Human D1 Dopamine Receptor: qHTS; D(1A) dopamine receptor (Homo sapiens), P21728; AID 504651, 2011; hit rate 0.036% among 360,000; HEK293 TREx D1 cells, calcium flux, dopamine EC20 potentiation; potentiation, % at 10 µM; in the data active = potentiation above about 30%; also: 0% is about no effect
TRHR ag – qHTS for Small Molecule Agonists and Allosteric Enhancers of Human TRH Receptor: Primary Screen for Agonists | hit rate 0.18% among 360,000 | activation, % at 2 µM | TRHR cells, calcium flux fluo-8, FDSS agonist mode | Thyrotropin-releasing hormone receptor (Homo sapiens), P34981; also: 0% is about no effect
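Read-out: compound-evoked intracellular calcium rise in TRHR cells, fluo-8 dye, kinetic FDSS fluorescence at 1 s/cycle following a 10-cycle baseline. Cells cultured overnight before dye loading (30 min–1.5 h, RT).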
D1 ag – Allosteric Agonists of the Human D1 Dopamine Receptor: qHTS. D(1A) dopamine receptor (Homo sapiens), P21728. activation, % at 2 µM. hit rate 1% among 360,000. HEK293 T-REx D1 cells, calcium flux, agonist mode; also: 0% is about no effect
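Inducible HEK293 T-REx D1 cells, force-coupled to calcium signalling, were plated at 4000 cells/well with tetracycline and held overnight at 30 C. After no-wash calcium dye loading, compound-evoked calcium rise over 180 s flagged agonists.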
The depositor's hits bear a star. This is a sample that favours compounds with a hit; in the whole collection about 4.7% have one here. Rule as the data show it, unless noted: active = activation above about 30%; inactive = the rest.

Results for CC1(C)CC(=O)C(=Cc2cn(-c3ccccc3)nc2-c2ccc(Cl)cc2)C(=O)C1 ?
D1 antagonist: -7; TRHR enhancer: -8; D1 PAM: -5; TRHR ag: -1; D1 ag: 60*

Results for CC(C)c1ccc(S(=O)(=O)c2nnn3c2nc(NCCc2ccccc2)c2sccc23)cc1 ?
D1 antagonist: -8; TRHR enhancer: 2; D1 PAM: -2; TRHR ag: 1; D1 ag: 4

Results for COC(=O)[C@H]1[C@H]2C[C@@H]3c4[nH]c5cc(OC)ccc5c4CCN3C[C@H]2C[C@@H](OC(=O)/C=C/c2cc(OC)c(OC)c(OC)c2)[C@@H]1OC ?
D1 antagonist: 2; TRHR enhancer: -6; D1 PAM: 7; TRHR ag: -1; D1 ag: 2

How did COc1ccc(Cn2ncc3c4sc(C)cc4n(C)c3c2=O)cc1F do in these assays?
D1 antagonist: -13; TRHR enhancer: 5; D1 PAM: 5; TRHR ag: -1; D1 ag: 0

How did COc1ccc(Cl)cc1NC(=O)C(C)N1Cc2ccccc2C1=O (stereo unspecified) do in these assays?
D1 antagonist: 7; TRHR enhancer: 8; D1 PAM: 9; TRHR ag: -1; D1 ag: 4

What do the screens show for `C=Cc1ccc(CN2C(=O)N(c3ccc(CC)cc3)S(=O)(=O)c3ccccc32)cc1`?
D1 antagonist: -12; TRHR enhancer: 2; D1 PAM: -3; TRHR ag: 1; D1 ag: 6

How did COc1ccc(S(=O)(=O)Nc2ccc(NC(C)=O)cc2)cc1 do in these assays?
D1 antagonist: -15; TRHR enhancer: 5; D1 PAM: -1; TRHR ag: 0; D1 ag: 2

Results for CC(C)C(=O)N1CCN(c2ccc(NC(=O)COc3ccccc3[N+](=O)[O-])cc2)CC1 ?
D1 antagonist: -31*; TRHR enhancer: -3; D1 PAM: -7; TRHR ag: 0; D1 ag: 12

Results for Cc1ccc(S(=O)(=O)N2CCOCC2)cc1C(=O)Nc1c(C)n(C)n(-c2ccccc2)c1=O ?
D1 antagonist: -1; TRHR enhancer: -7; D1 PAM: 4; TRHR ag: 1; D1 ag: 2

What do the screens show for `CCc1ccc(NC(=O)CCn2nc(-c3ccccc3OC)c3c(C)cc(C)nc32)cc1`?
D1 antagonist: -11; TRHR enhancer: 4; D1 PAM: -2; TRHR ag: -1; D1 ag: 0

Results for COc1ccc2cc3cc(C(=O)Nc4ccccc4N4CCN(C)CC4)oc3nc2c1 ?
D1 antagonist: -41*; TRHR enhancer: -4; D1 PAM: -10; TRHR ag: 0; D1 ag: 3

How did CC1CCCN(C(=O)CSCC(=O)Nc2nc(-c3cccs3)cs2)C1 (stereo unspecified) do in these assays?
D1 antagonist: -84*; TRHR enhancer: -5; TRHR ag: 3; D1 ag: 12

How did COc1ccc2nc(N/C(N)=N/C(=S)Nc3ccccc3)nc(C)c2c1 do in these assays?
D1 antagonist: 18; TRHR enhancer: 4; D1 PAM: 0; TRHR ag: 0; D1 ag: -2

What do the screens show for `Cc1ccc2nc(/C(C#N)=C/c3ccc(-c4cccc(Cl)c4)o3)[nH]c2c1`?
D1 antagonist: 1; TRHR enhancer: 4; D1 PAM: 1; TRHR ag: 59*; D1 ag: 277*

How did Cc1ccc2c(CC(=O)Nc3c(C(=O)c4ccc(F)cc4)oc4ccccc34)coc2c1 do in these assays?
D1 antagonist: 5; TRHR enhancer: 0; D1 PAM: 2; TRHR ag: 0; D1 ag: 0

Results for COc1ccc(CN2CCN(C(=O)c3ccc(CNS(=O)(=O)c4ccc(C)cc4)cc3)CC2)c(OC)c1OC ?
D1 antagonist: -30*; TRHR enhancer: -4; D1 PAM: -8; TRHR ag: 0; D1 ag: 7

Results for O=C(CN1C(=O)CCc2cc(S(=O)(=O)N3CCCCC3)ccc21)NCc1ccc(Cl)cc1 ?
D1 antagonist: -1; TRHR enhancer: 8; D1 PAM: 1; TRHR ag: -1; D1 ag: 4
